Laboratory results from PubChem BioAssay (NCI).
About 83,000 compounds went through this panel and 20% of them were active in at least one assay; those are over-represented in the sample as a whole.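 Step 1: grow cells in 96-well plates. Step 2: add test compound at a single concentration. Step 3: incubate 48 h. Step 4: record percent growth.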 Unmarked numbers belong to inactive results. Active and inactive are the calls of the source. The calls were made as follows: active = growth percent below 10; inactive = the rest.

Columns and labels:
Experiment in all cases: NCI-60 one-dose screen, 48 h (100 = growth as untreated, 0 = no growth, -100 = all killed)
Settings in all cases: 10 µM unless noted
[1] = system: SR leukemia
[2] = system: RPMI-8226 leukemia
[3] = system: OVCAR-8 ovarian
[4] = system: OVCAR-5 ovarian
[5] = system: OVCAR-4 ovarian
[6] = system: SK-OV-3 ovarian
[7] = system: IGROV1 ovarian
[8] = system: HS 578T breast
[9] = system: NCI/ADR-RES ovarian
[10] = system: OVCAR-3 ovarian

Row | Structure (SMILES) | growth [1] | growth [2] | growth [3] | growth [4] | growth [5] | growth [6] | growth [7] | growth [8] | growth [9] | growth [10]
1 | CC(=O)Nc1nc(C(=O)N2N=C(C)/C(=C/c3ccccc3)C2=O)cs1 | 90.7% | 102% | 105% | 99.9% | 110% | 97.6% | 101% | 111% | 110% | 
2 | COc1cc(CNC(=O)CCSc2nc3ccccc3c(=O)n2Cc2cc(OC)c(OC)c(OC)c2)cc(OC)c1OC | 11.1% | 39.2% | 48.2% | 68.3% | 58.9% | 27.3% | 51.3% | 57.4% | 17.4% | 
3 | Clc1nc(-c2cccnc2)nc2sc3c(c12)CCCCCC3 | 87.6% | 96.9% | 103% | 102% | 97.1% | 102% | 107% | 109% | 106% | 
4 | C=C1C(=O)O[C@H]2[C@H]1CC/C(COC(=O)NCCc1ccc(Br)cc1)=C\CC[C@@]1(C)O[C@@H]21 | -4.11% (active) | 2.82% (active) | 7.1% (active) | 39.6% | 30% | 97.2% |  | 22.9% | 58.4% | -71.8% (active)
5 | COc1ccc(/C=C/c2nc(N3CCOCC3)c3cc(F)c(F)cc3n2)cc1OC | 16.2% | 12.2% | 32.9% | 76% | 30.6% | 71.8% | 53.4% | 70.1% | 22.8% | 
6 | CC(=O)Nc1nc(C(=O)N2N=C(C)/C(=C/c3ccc(Cl)cc3)C2=O)cs1 | 88.1% | 103% | 103% | 110% | 112% | 108% | 108% | 114% | 109% | 
7 | CCN(Cc1ccccc1)c1ccc(SC#N)cc1 | -9.48% (active) | 80.3% | 85.9% | 97.2% | 50.5% | 107% | 103% |  | 81.9% | 46.2%
8 | CCNC(=O)C1CCCN1C(=O)C(CCCN=C(N)N)NC(=O)C(CC(C)C)NC(=O)C(CC(C)C)NC(=O)C(Cc1ccc(O)cc1)NC(=O)C(CO)NC(=O)C(Cc1c[nH]c2ccccc12)NC(=O)C(Cc1cnc[nH]1)NC(=O)C1CCC(=O)N1 (stereo not drawn) | 102% | 33.3% | 95.9% | 87.3% | 91.3% | 98.2% |  | 81.2% | 97.8% | 125%
9 | CCN(CC)c1cc(/C=C/c2ccc(OC)c(OC)c2)nc2cc(F)c(F)cc12 | 10.7% | 99.1% | 36% | 88.7% | 87.2% | -39.5% (active) | 19.2% | 2.13% (active) | 41.2% | 
10 | COc1cccc(NC(=O)c2sc3nc4c(cc3c2N)CCCC4)c1 | 14.3% | -4.6% (active) | 25.8% | 38.6% | 72.1% | 28.7% | 37.1% | 48% | -12.1% (active) | 
11 | CCC1CCc2nc3sc(C(=O)Nc4cccc(C)c4)c(N)c3cc2C1 (stereo not drawn) | 11% | 56.5% | 94.2% | 105% | 85% | 96.9% | 95.8% | 87.7% | 76% | 
12 | O=C(CCCn1c(=O)c2sc3ccccc3c2n2nnc(-c3ccccc3)c12)NCCc1cnc[nH]1 | 84.2% | 62.5% | -28.5% (active) | -78.9% (active) | -54.5% (active) | 75.3% |  | 90.6% | 36.1% | -47.6% (active)
13 | COc1cc(Cn2c(SCCC(=O)Nc3ccc(F)cc3)nc3ccccc3c2=O)cc(OC)c1OC | 56.7% | 74.9% | 84.1% | 94.1% | 85% | 95% | 77.8% | 86.2% | 83.5% | 
14 | CCC1=C[C@@H]2CN(C1)Cc1c([nH]c3ccccc13)[C@@](C(=O)OC)(c1cc3c(cc1OC)N(C=O)[C@H]1[C@@](O)(C(=O)OC)[C@H](OC(C)=O)[C@]4(CC)[C@@H]5C[C@@H]5CN5CC[C@]31[C@@H]54)C2 | 9.37% (active) | -6.79% (active) | 8.45% (active) | 44.2% | 47% | 5.16% (active) | 30.8% | 26.3% | -28.8% (active) | 
15 | CCN1C(=O)/C(=c2\sc3n(c2=O)C2C(NN=3)N(CC)C(=S)N2CC)c2ccccc21 (stereo not drawn) | 91.8% | 105% | 100% | 107% | 88.7% |  | 100% | 99.8% | 103% | 103%
16 | CCCCCC/C=C\CCCCCCCCOc1ccc(CCOP(=O)(O)OCC[N+](C)(C)C)cc1 | 50.7% | 23.8% | 80.9% | 90.3% | 86.1% |  | 42.6% | 89.5% | 100% | 74.8%
17 | CCN1C(=O)N(CC)C2Nn3c(s/c(=C4\C(=O)N(C5CCCC5)c5ccccc54)c3=O)=NC21 (stereo not drawn) | 34.8% | 54.1% | 60.2% | 77.5% | 55.7% |  | 67.3% | 62% | 10.9% | 40.8%
18 | c1ccn2nnnc2c1 | 96.5% | 102% | 105% | 105% | 103% |  | 113% | 105% | 102% | 70.6%
19 | COc1cc2c3c(c(=O)oc2cc1OS(=O)(=O)c1ccc(C(F)(F)F)cc1)CCCCC3 | 58.6% | 84.8% | 93.8% | 79.6% |  | 83% | 86.7% | 56.4% | 76.3% | 87.9%
20 | O=C(N/N=C/c1c(Cl)cccc1Cl)c1ccccc1Nc1ccnc(C(F)(F)F)c1 | 103% | 89.7% | 64.8% | 97.8% | 63.9% | 76.9% |  | 82.7% | 67.6% | 110%
21 | COc1ccc(/C=C(\C#N)c2ccc([N+](=O)[O-])cc2)c2ccccc12 | 31% | 82.8% | 15.8% | 92.8% | 2.84% (active) | 5.28% (active) |  | 26.2% | 50% | 62.6%
22 | C#CCN1C(=O)/C(=c2\sc3n(c2=O)C2C(NN=3)N(CC)C(=O)N2CC)c2ccccc21 (stereo not drawn) | 10.1% | 18.6% | 25.4% | 33.5% | 47.5% |  | 27.6% | -5.36% (active) | -4.94% (active) | -13.6% (active)
23 | COc1cccc2cc(-c3cc4ccccc4[nH]3)/c(=N/C(=S)Nc3ccccc3)oc12 | 104% | 131% | 66.2% | 89.6% | 40.7% |  | 58.1% | 25.1% | 51.4% | 80.5%
24 | COc1ccc(/C=C/c2cc(N3CCOCC3)c3cc(F)c(F)cc3n2)cc1OC | 16.2% | 43.2% | 28.6% | 65.5% | 35.8% | 55.5% |  | 74.7% | 4.66% (active) | 
25 | COc1ccc(C2NC3=C(CCCC3)C(C#N)(C#N)C2(C#N)C#N)cc1 (stereo not drawn) | 1.12% (active) | 79.9% | 104% | 97.1% | 98.1% | 99.5% |  | 98% | 101% | 43%
26 | COC1=CC(c2ccc[nH]2)=N/C1=C\c1[nH]c(C)c(C(=O)CCCCC(=O)NCc2ccccc2)c1C | 91% | 65.6% | 31.5% | 47.3% | 50.8% | 83.3% |  | 72% | 42% | -5.91% (active)
